Out of some 69,000 compounds screened, about 950 (1.4%) showed an effect of 50% or more. This excerpt belongs to a sample that is enriched for strong results.

The experiment relates to Mycobacterium tuberculosis. Briefly: Cornell M. t heat shock assay. Further: in the data most compounds retested in dose-response had high values. Type of experiment: functional, organism-based. Also noted: dose or concentration left out as unconfirmed.
With `O=C(O)C(F)(F)F.O=C(O)C(F)(F)F.O=C(O)C(F)(F)F.O=C1C[C@H]2[C@@H](CCN2Cc2ccccn2)N1Cc1cccnc1`, the “Percent Effect” value was -6.498%.

Turning to `CCCNC(=O)Cn1c(C)nn(C(C)(C)C)c1=O`, the “Percent Effect” value came out at 11.09%.

For the compound `O=C(O)C(F)(F)F.O=C1CC[C@H]2[C@H](CCN2c2ncccn2)N1c1ccccc1`, the “Percent Effect” value was found to be 21.09%.

For `CCc1cnc(N2Cc3cnc(C(C)(C)C)nc3C2)nc1`, the “Percent Effect” value is 15.36%.

For `O=C(NC1CCC1)[C@H]1C[C@@H]2CN(C(=O)Nc3ccc(F)cc3)C[C@H]1O2`, the “Percent Effect” value is -5.328%.

Take `Cc1nc(NCc2cccc(F)c2)cc(C2CCNCC2)n1.Cl`: the “Percent Effect” value came out at -3.606%.

On to `CS(=O)(=O)N1CCN(c2ccnc(N3CCCC3)n2)CC1`, for which the “Percent Effect” value is listed as 3.373%.

For the compound `CCOCCCn1c(NC(=O)c2cnn(C)c2)nc2ccccc21`, the “Percent Effect” value is on record as 44.67%.

`CCN(CC)S(=O)(=O)CC(=O)N1CCc2ccc(F)cc21`: the “Percent Effect” value came out at -19.64%.

In the case of `CCOC(=O)N1CCN(c2nc(CCN)nc3sc(C)c(C)c23)CC1`, the “Percent Effect” value came out at 82.82%.

Regarding `Cc1oc(-c2nc(C#N)c(NC3CC3)o2)cc1S(=O)(=O)N1CCCC1`, the “Percent Effect” value is on record as -1.847%.

`O=C(CN1CCCC1Cn1cncn1)Nc1cccnc1` (configuration not stated): the “Percent Effect” value was 62.16%.

For the compound `CN1CCCC(c2cccc(-c3cccc(Cl)c3)n2)C1` (configuration not stated), the “Percent Effect” value is -13.07%.

With `Oc1cc(-c2nccs2)nc(C2CCN(Cc3cccs3)CC2)n1`, the “Percent Effect” value was 15.4%.

Take `CS(=O)(=O)NCC1CCCCN1Cc1ccccc1C#N` (configuration not stated): the “Percent Effect” value is given as -5.634%.

In the case of `CN(C)Cc1cc(=O)n2c(n1)CN(CC1CC1)CCC2`, the “Percent Effect” value was -15.16%.

In the case of `CSc1ccc(CNC(c2ccccc2)c2nccn2C)cc1` (configuration not stated), the “Percent Effect” value came to 105.2%.

On to `CS(=O)(=O)N1CCCC1c1cccc(Nc2nccs2)n1` (configuration not stated), for which the “Percent Effect” value stood at 92.85%.

For the compound `Cc1nc(CN2C(=O)CCC23CCN(Cc2ccco2)CC3)cs1`, the “Percent Effect” value was 5.099%.

With `Cc1ccsc1C(=O)N1C[C@@H]2CN(Cc3ccoc3)CCO[C@@H]2C1.O=C(O)C(F)(F)F`, the “Percent Effect” value is on record as -4.487%.

For the compound `Cc1[nH]/c(=N\C(=O)c2csc(NCC(C)C)n2)sc1C`, the “Percent Effect” value came out at 103.2%.

As to `O=C(O)C(F)(F)F.O=C1N(Cc2cccnc2)CCC12CCCN(c1ncc(F)cn1)C2` (configuration not stated), the “Percent Effect” value is recorded as 4.445%.

On to `CC(C)CN1C(=O)C2(CCN(Cc3cccs3)C2)c2ccccc21.O=C(O)C(F)(F)F` (configuration not stated), for which the “Percent Effect” value is 9.511%.

For the compound `Cc1nc(C)n(CC2CCCN2Cc2cn3c(C)cccc3n2)n1` (configuration not stated), the “Percent Effect” value is -6.121%.

Take `COc1ccccc1C(=O)N1CC(=O)N(Cc2ccco2)CC(O)C1` (configuration not stated): the “Percent Effect” value turned out to be 54.55%.

Turning to `COCCN1CCN(c2cccc(C)n2)Cc2ccc(C)nc21.O=C(O)C(F)(F)F.O=C(O)C(F)(F)F`, the “Percent Effect” value was found to be 28.62%.

Regarding `COC(=O)CSc1nnc(CCNC(=O)OC(C)(C)C)o1`, the “Percent Effect” value amounted to 12.63%.

The values above are taken from ChEMBL document CHEMBL3988442, “University of Dundee, Small-Polar-MMV Screening Library” (2021).
